Compound activity deposited in PubChem by several laboratories.
A selection: hits, their analogues and other compounds. The true share with any hit is near 4.2%.
V-ATPase pH: regulators of yeast V-ATPase proton transport; response, % at 10 µM; S. cerevisiae, pHLuorin cytosolic pH fluorescence; 350,000 tested, 0.37% active; in the data active means response mostly above about 7.3%, no sharp cut-off; inactive means mostly below about 5.4%; further: actives read high
TIM10 inh: TIM10 yeast growth inhibition | S. cerevisiae TIM10 strain growth, BacTiter-Glo luminescence, 24 h | inhibition, % at 10 µM | 330,000 tested, 1.4% active;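 active means inhibition of 40% or more at the single tested concentration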;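 further: wild-type TIM10 isogenic control strain grown at permissive 25 °C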
NLRP3 yeast inh: blocks the NALP3 inflammasome reconstituted in yeast; 330,000 tested, 0.39% active; inhibition, % at 10 µM; Yeast reconstituted NLRP3/ASC/caspase-1, beta-gal luminescence, 24 h;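 active means inhibition of 50% or more; inactive means inhibition below 50%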
tim23-1 inh: tim23-1 yeast growth inhibition; inhibition, % at 20 µM; AID 463212; 330,000 tested, 1.3% active; S. cerevisiae tim23-1 growth, BacTiter-Glo luminescence, 24 h;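 active means growth inhibition of the mutant yeast at or above 50%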;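 further: temperature-sensitive mutant grown at 25 °C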
tim10-1 inh: inhibits growth of tim10-1 mutant yeast | S. cerevisiae tim10-1 ts strain growth, BacTiter-Glo, 24 h | inhibition, % at 20 µM | 330,000 tested, 2.2% active | AID 463190;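 active means inhibition of at least 40%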;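 further: mutant grown at 25 °C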
NALP1 yeast inh: inhibitors of NALP1 inflammasome in yeast; S. cerevisiae NALP1/ASC/caspase-1 growth, X-gal OD620, 72 h; inhibition, % at 10 µM; 280,000 tested, 0.61% active; in the data active means inhibition mostly above about 24%, no sharp cut-off; inactive means mostly below about 32%
tim10-1 conf: tim10-1 yeast growth inhibition, confirmed; shares compounds with tim10-1 inh; S. cerevisiae tim10-1 ts strain growth, BacTiter-Glo, 24 h; inhibition, % at 20 µM; 7,400 tested, 56% active; AID 463213;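 active means inhibition of yeast growth at or above a set limit in either of two repeat tests at 20 µM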;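 further: tim10-1 mutant grown at permissive 25 °C to find synthetic lethal compounds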
TIM10 conf: TIM10 yeast growth inhibition, confirmed. shares compounds with TIM10 inh. S. cerevisiae tim10 strain growth, BacTiter-Glo luminescence, 24 h. inhibition, % at 10 µM. 4,600 tested, 63% active;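 active means inhibition of yeast growth at or above a set limit in either of two replicates at 10 µM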; further: this counterscreen used the strain with wild-type TIM10
tim23-1 confirm: confirmation of tim23-1 mutant yeast growth inhibitors; shares compounds with tim23-1 inh; S. cerevisiae tim23-1 growth, BacTiter-Glo luminescence, 24 h; 4,400 tested, 83% active; inhibition, % at 20 µM;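 active means inhibition above about 39% in either of two replicate wells at 20 µM, limit read from the data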;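 further: temperature-sensitive tim23-1 mutant grown at 25 °C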
Hits are given with their value; . = inactive; / = not tested or not shown.

SMILES	V-ATPase pH	TIM10 inh	NLRP3 yeast inh	tim23-1 inh	tim10-1 inh	NALP1 yeast inh	tim10-1 conf	TIM10 conf	tim23-1 confirm
Cc1ccc2nc(NC(=O)c3ccc(Cn4cc(Cl)cn4)o3)sc2c1	.	51	.	.	46	.	.	33	/
Cc1ccc(C(=O)Oc2oc(-c3ccco3)nc2C=Nc2ccc(Cl)cc2)cc1	.	.	.	50	50	.	35	/	66
O=C(NC(=S)Nc1cccc2cc(O)ccc12)c1ccccc1Br	.	.	.	51	46	.	.	/	49
CS(=O)(=O)c1cccc(C(=O)Nc2ccc(-c3nc4ccccc4[nH]3)cc2)c1	.	.	.	.	.	.	/	/	/
COC(F)(C(=O)Nc1ccc2c(c1)C(=O)NC2=O)C(F)(F)F (centres undefined)	.	.	.	.	.	.	/	/	/
COc1ccc(B(O)O)c(CN2CCN(C(=O)OC(C)(C)C)CC2)c1	.	/	/	/	/	/	/	/	/
Oc1ccc(C2Nc3cccc4cccc(c34)N2)c(O)c1	.	41	.	.	42	.	44	38	/
c1ccc(-c2noc(CSc3nnc(Cc4cccs4)n3-c3ccccc3)n2)cc1	.	.	.	.	.	.	/	/	/
Cc1nc2c(c(=O)c3ccccc3n2C)c(=O)n1C1CCCCCC1	.	.	.	.	.	/	/	/	/
NC(=O)CCNC(=O)c1ccc(Cl)cc1	.	.	.	.	.	.	/	/	/
CCN(CC)C(=O)CSc1nc(-c2ccccc2)cc(=O)[nH]1	.	.	.	.	.	.	/	/	/
CC1(C)CC(=O)C=C(NC2=CC3OC(c4ccccc4)OCC3OC2=O)C1 (centres undefined)	.	59	.	59	68	.	58	.	56
CCCCCc1ccc(-c2nnc(N)s2)cc1	.	.	.	.	.	.	/	/	/
CCCN(CC(=O)Nc1ccc(C(C)=O)cc1)CC(=O)Nc1ccccc1C	.	.	.	.	.	.	/	/	/
Cn1c(-c2ccccc2)n[nH]c1=S	.	.	.	.	.	.	/	/	/
CC(C)NC(=O)C1(c2ccccc2)CCOCC1	.	.	.	.	.	.	/	/	/
Cc1ccccc1NC(=S)NCc1ccc2[nH]c3c(c2c1)CCCC3	.	47	.	56	49	.	.	43	48
CCOC(=O)N1CCN(C(=O)c2cccn3c(=O)c4sccc4nc23)CC1	.	.	.	.	.	.	/	/	/
COc1ccc(C(C)NC(=S)NC2CCCC2)cc1OC (centres undefined)	.	.	.	.	.	.	/	/	/
Cc1nc2scc(C)n2c(=O)c1S(=O)(=O)Nc1ccc(N2CCOCC2)c(Cl)c1	.	.	.	.	.	.	/	/	/
Cc1noc(-c2ccc(Cl)cc2)c1C(=O)O/N=C(\N)c1ccc(C(C)(C)C)cc1	.	75.7	.	71.3	44.6	/	.	84.5	58.0
N/C(=N\OC(=O)c1ccc2ccccc2c1)c1ccncc1	.	.	.	51.0	65.0	.	55.2	/	54.9
O=C1C2C(c3ccccc3)CC=CC2[C@H](c2ccc(C(F)(F)F)cc2)N1Cc1ccccc1 (some centres undefined)	.	74.8	.	65.2	66.0	/	52.0	44.0	66.3
Oc1c(C(c2cccs2)N2CCN(c3ccccc3)CC2)ccc2cccnc12 (centres undefined)	/	.	.	59	56	.	40	/	78
C/C(CC(=O)Nc1ccc(Cl)c(C(F)(F)F)c1)=N\NC(=O)c1ccccc1O	.	.	.	57	47	.	39	/	41
SMILES	V-ATPase pH	TIM10 inh	NLRP3 yeast inh	tim23-1 inh	tim10-1 inh	NALP1 yeast inh	tim10-1 conf	TIM10 conf	tim23-1 confirm
COc1ccccc1C(=O)OCC(=O)Nc1ccc(Cl)cn1	.	.	.	.	.	.	/	/	/
Cc1ccc(S(=O)(=O)N2CCN(C(=O)C3COc4ccccc4O3)CC2)cc1C (centres undefined)	.	.	.	.	.	.	/	/	/
CC(C)(O)C#Cc1ccc(C(=O)N2CCN(c3ccc(F)cc3)CC2)cc1	.	.	.	.	.	.	/	/	/
Cc1ccc(/C=N/NC(=O)CN2CCN(S(=O)(=O)c3ccc(Br)cc3)CC2)s1	.	.	.	.	.	.	/	/	/
COc1ccc(N=C2S/C(=C\c3ccc(OCC(=O)O)cc3)C(=O)N2CCc2c[nH]c3ccccc23)cc1	.	.	.	.	.	.	/	/	/
O=c1c2ccccc2[nH]c2ccc(O)cc12	.	.	.	.	.	.	/	/	/
Cc1cc(C)n(-c2ccc(NC(=O)C3CCCCN3C(=O)c3cc(C)oc3C)cc2)n1 (centres undefined)	.	.	.	.	.	.	/	/	/
Cc1cccc(NC(=O)c2ccc([N+](=O)[O-])s2)c1C	.	61	.	.	66	.	55	53	/
Cc1occc1C(=O)N/N=C/c1ccc(-c2ccccc2)cc1	.	42.6	.	63.4	58.7	.	56.4	41.0	56.9
O=C(Nc1c(-c2ccccc2)nc2ccccn12)c1cccs1	.	.	.	.	.	.	/	/	/
Fc1ccc(CCNC(=S)Nc2ccc(F)c(Cl)c2)cc1	.	40.9	.	54.8	51.5	.	66.5	.	74.6
CC(C)CNC(=O)C1CCN(c2ccc(S(=O)(=O)N3CCOCC3)cc2[N+](=O)[O-])CC1	.	.	.	.	.	/	/	/	/
COc1ccc(C(=O)Sc2nncc3ccccc23)cc1	.	41.6	.	.	44.9	.	.	41.4	/
CCCCOC(=O)n1c(=O)oc2cc(S(=O)(=O)N3CCCCC3)ccc21	.	43.3	.	51.6	40.1	.	39.1	.	55.2
NC(=O)c1cc(Br)cc2c3c([nH]c12)CCCC3	.	56	.	76	69	.	58	.	62
N/C(=N/OC(=O)c1ccccc1Cl)c1ncc([N+](=O)[O-])s1	.	62	.	55	49	/	50	73	.
CCn1c(Cn2nnc(-c3ccccc3)n2)nnc1SCC(=O)N1CCOCC1	.	.	.	.	.	.	/	/	/
CCOC(=O)C1=C(Cc2ccc(Cl)cc2)C(=O)c2ccccc2C1=O	.	57	.	67	64	.	67	58	63
CCCCCCCCCCOC(=O)Cn1c(COc2ccc(Cl)cc2)[n+](C)c2ccccc21	.	55	.	92	97	61	92	54	91
CCOC(=O)c1ccc2[nH]c(C)c(C)c2c1	.	.	.	.	.	/	/	/	/
Cc1cccc(C(=O)Nc2cccc(Br)c2)c1[N+](=O)[O-]	.	65	.	.	58	.	54	50	/
N#Cc1cc(-c2ccccc2)[nH]c1-c1nccc2ccccc12	.	.	.	50.8	41.6	.	.	/	44.4
C(=N\Nc1nc(Nc2ccccc2)nc(N2CCCCC2)n1)/c1ccco1	/	48.1	.	.	49.8	.	.	37.3	/
O=c1oc2ccccc2cc1-c1nc(-c2ccccc2)no1	.	.	.	.	.	.	/	/	/
